Laboratory results from PubChem BioAssay (EPA / NIEHS).
Inconclusive results are not listed. The source holds several records for some structures; these can differ, active in one and inactive in another. The source made the active and inactive calls. How the source made its calls, unless noted: active means hit-call score of the fitted dose curve at least 0.9, where 1 is the maximum; inconclusive means response in the unintended direction; inactive means score below 0.9.

Experiments:
[1] = molecular target: Estrogen receptor (Homo sapiens) (UniProt P03372); assay: OT_ERa_GFPERaERE_0120: Odyssey Thera (OT) 2-hour HeLa Transcription Induction Assay for Estrogen Receptor (AID 2283382)
Estrogen receptor (Homo sapiens), sequence (P03372 whole entry, looked up): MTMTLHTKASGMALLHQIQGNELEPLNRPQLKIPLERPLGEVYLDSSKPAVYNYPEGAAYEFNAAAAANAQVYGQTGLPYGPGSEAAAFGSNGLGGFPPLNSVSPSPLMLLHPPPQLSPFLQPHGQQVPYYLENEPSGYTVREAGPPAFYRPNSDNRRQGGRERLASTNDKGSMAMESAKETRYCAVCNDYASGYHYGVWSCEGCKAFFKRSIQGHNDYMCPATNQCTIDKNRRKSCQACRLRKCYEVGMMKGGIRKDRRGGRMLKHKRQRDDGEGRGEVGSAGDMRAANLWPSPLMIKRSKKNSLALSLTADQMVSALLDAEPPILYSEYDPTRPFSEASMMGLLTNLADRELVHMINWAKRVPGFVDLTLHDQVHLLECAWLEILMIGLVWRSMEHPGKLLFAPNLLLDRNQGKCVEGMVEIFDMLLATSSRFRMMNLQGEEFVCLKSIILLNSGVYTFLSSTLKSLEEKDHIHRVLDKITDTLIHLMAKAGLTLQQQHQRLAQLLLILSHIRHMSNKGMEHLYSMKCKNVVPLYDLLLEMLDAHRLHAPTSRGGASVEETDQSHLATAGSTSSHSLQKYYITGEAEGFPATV
Procedure, shortened: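 Fluorescence microscopy read-out: inducible fluorescent protein reporter in HeLa cells, imaged 2 h post-dose. Signal increase over DMSO negative control fitted as single primary endpoint via high content image analysis.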

[2] = molecular target: Retinoic acid receptor RXR-alpha (Homo sapiens) (UniProt P19793); assay: OT_NURR1_NURR1RXRa_0480: Odyssey Thera (OT) 8-hour HEK293T Protein Complementation Assay for Nurr1/retinoid X receptor (RXR) (AID 2283385)
Retinoic acid receptor RXR-alpha (Homo sapiens), sequence (P19793 whole entry, looked up, the tested form may be a part): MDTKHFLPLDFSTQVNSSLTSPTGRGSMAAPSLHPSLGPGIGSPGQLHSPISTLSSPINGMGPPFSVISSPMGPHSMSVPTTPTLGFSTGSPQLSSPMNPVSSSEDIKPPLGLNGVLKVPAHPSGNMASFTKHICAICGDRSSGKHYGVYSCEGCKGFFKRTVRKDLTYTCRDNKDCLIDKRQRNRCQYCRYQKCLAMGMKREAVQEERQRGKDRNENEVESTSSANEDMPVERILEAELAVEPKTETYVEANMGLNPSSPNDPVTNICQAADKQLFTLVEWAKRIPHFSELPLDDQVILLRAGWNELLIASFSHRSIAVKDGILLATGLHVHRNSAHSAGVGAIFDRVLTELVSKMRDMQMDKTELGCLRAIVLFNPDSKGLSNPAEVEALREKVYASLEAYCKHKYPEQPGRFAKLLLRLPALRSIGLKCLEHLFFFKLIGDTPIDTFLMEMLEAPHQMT
Procedure, shortened: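 Read-out: fluorescence from protein-fragment complementation between Nurr1 and RXRα in human HEK293T cells, 8 h after dosing. DMSO served as negative control; increased signal counted as activity.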

[3] = molecular target: Retinoic acid receptor RXR-alpha (Homo sapiens) (UniProt P19793); assay: OT_NURR1_NURR1RXRa_1440: Odyssey Thera (OT) 24-hour HEK293T Protein Complementation Assay for Nurr1/retinoid X receptor (RXR) (AID 2283386)
Procedure, shortened: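 Fluorescence PCA read-out; HEK293T; 24 h post-dose; bait/prey fused to reporter fragments; gain-of-signal fit vs DMSO negative control.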

[4] = molecular target: Peroxisome proliferator-activated receptor gamma (Homo sapiens) (UniProt P37231); assay: OT_PPARg_PPARgSRC1_0480: Odyssey Thera (OT) 8-hour Protein-Complementation Assay for Peroxisome Proliferator-activated Receptor Gamma / SRC-1 Co-activator (AID 2283387);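 further: nuclear to cytoplasmic split Venus YFP fluorescence ratio reporting PPARg SRC-1 interaction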
Peroxisome proliferator-activated receptor gamma (Homo sapiens), sequence (P37231 whole entry, looked up, the tested form may be a part): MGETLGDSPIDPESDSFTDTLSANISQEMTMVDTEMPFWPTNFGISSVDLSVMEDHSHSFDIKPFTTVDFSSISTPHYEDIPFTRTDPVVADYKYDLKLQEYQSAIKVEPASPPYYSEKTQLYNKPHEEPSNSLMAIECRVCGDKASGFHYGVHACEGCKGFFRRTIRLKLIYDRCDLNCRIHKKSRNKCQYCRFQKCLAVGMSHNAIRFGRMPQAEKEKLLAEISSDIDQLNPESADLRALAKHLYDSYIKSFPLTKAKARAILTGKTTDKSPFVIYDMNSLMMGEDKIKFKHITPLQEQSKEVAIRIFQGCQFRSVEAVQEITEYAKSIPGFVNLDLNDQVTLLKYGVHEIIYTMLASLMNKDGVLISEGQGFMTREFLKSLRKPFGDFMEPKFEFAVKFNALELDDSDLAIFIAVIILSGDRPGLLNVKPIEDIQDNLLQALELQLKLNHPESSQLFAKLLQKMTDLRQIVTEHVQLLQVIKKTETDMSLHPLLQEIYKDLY
Procedure, shortened: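 Protein-fragment complementation in HEK293T: Venus YFP halves (residues 1-158, 159-239, mutated to IFP1/IFP2) fused to PPARg/SRC-1. 8 h exposure; N/C ratio at 488 nm; DMSO negative control.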

[5] = molecular target: Peroxisome proliferator-activated receptor gamma (Homo sapiens) (UniProt P37231); assay: OT_PPARg_PPARgSRC1_1440: Odyssey Thera (OT) 24-hour Protein-Complementation Assay for Peroxisome Proliferator-activated Receptor Gamma/ SRC-1 Co-activator (AID 2283388);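 further: nuclear to cytoplasmic ratio of reconstituted Venus YFP fluorescence in fixed imaged cells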
Procedure, shortened: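 Readout: nuclear-to-cytoplasmic 488 nm fluorescence ratio, ≥350 cells per image, 8 images per well, after 24 h compound exposure of HEK293T expressing PPARg/SRC-1 split-YFP fusions. Activity fitted in positive direction against DMSO.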

[6] = read-out: Tumor necrosis factor receptor superfamily member 6 (Homo sapiens) (UniProt P25445); assay: LTEA_HepaRG_FAS: Life Technologies and Expression Analysis (LTEA) Assay for Fas cell surface death receptor (FAS) using HepaRG (AID 2283447; active means hit-call score of the fitted dose curve at least 0.9, where 1 is the maximum; inactive means score below 0.9); settings: mRNA level, 48 h; actives raise or lower the signal
Procedure, shortened: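 Differentiated human HepaRG cells, pre-cultured 48 h, were exposed in duplicate for 48 h to 8-point half-log concentrations (top 100 uM, 0.5% DMSO) in serum-free induction medium; FAS mRNA measured by qRT-PCR, normalized to ACTB/GAPDH/POLR2A, bidirectional fit versus DMSO.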

[7] = CEETOX_H295R_OHPREG: CeeTox H295R High-throughput Steroidogenesis Assay for OH-Pregnenolone (OHPREG) (AID 2283434; active means hit-call score of the fitted dose curve at least 0.9, where 1 is the maximum; inactive means score below 0.9); settings: actives raise or lower the signal
Procedure, shortened: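 Readout: HPLC-MS/MS of 17alpha-hydroxypregnenolone in medium after 48 h chemical exposure of H295R cells pretreated with forskolin. Values fitted bidirectionally relative to DMSO; chemicals reducing viability to 20–70% were retested after 10-fold dilution.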

[8] = CEETOX_H295R_OHPROG: CeeTox H295R High-throughput Steroidogenesis Assay for OH-Progesterone (OHPROG) (AID 2283435; active means hit-call score of the fitted dose curve at least 0.9, where 1 is the maximum; inactive means score below 0.9;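 on AC50: 17alpha-hydroxyprogesterone secreted into medium measured by HPLC-MS/MS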); settings: actives raise or lower the signal
Procedure, shortened: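 HPLC-MS/MS quantification of 17alpha-hydroxyprogesterone secreted by H295R cells after 48 h chemical exposure, following 48 h 10 uM forskolin prestimulation. Gain or loss of signal fitted relative to DMSO. Viability checked by MTT in the same wells.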

[9] = CEETOX_H295R_ANDR: CeeTox H295R High-throughput Steroidogenesis Assay for Androstenedione (ANDR) (AID 2283436; active means hit-call score of the fitted dose curve at least 0.9, where 1 is the maximum; inactive means score below 0.9;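 further: human H295R adrenal cells exposed for 48 h with androstenedione measured in medium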); settings: actives raise or lower the signal
Procedure, shortened: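 Steroidogenesis in H295R adrenal cells after 48 h dosing; androstenedione quantified by LC-MS/MS, with DMSO as negative control and baseline for bidirectional curve fitting.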

[10] = CEETOX_H295R_ESTRADIOL: CeeTox H295R High-throughput Steroidogenesis Assay for Estradiol (AID 2283440; active means hit-call score of the fitted dose curve at least 0.9, where 1 is the maximum; inactive means score below 0.9;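 further: estradiol secreted into medium quantified by LC-MS/MS after dansyl derivatisation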); settings: actives raise or lower the signal
Procedure, shortened: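 H295R, 48 h forskolin (10 uM) prestim → 48 h compound, 0.1% DMSO final. Estradiol in medium: MTBE extraction, dansyl chloride derivatization, LC-MS/MS. Fit bidirectional vs DMSO baseline; MTT viability in same wells.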

[11] = CEETOX_H295R_PROG: CeeTox H295R High-throughput Steroidogenesis Assay for Progesterone (PROG) (AID 2283442; active means hit-call score of the fitted dose curve at least 0.9, where 1 is the maximum; inactive means score below 0.9); settings: actives raise or lower the signal
Procedure, shortened: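 Progesterone read-out: HPLC-MS/MS on MTBE extracts of conditioned medium after 48 h chemical exposure of forskolin-primed (10 uM, 48 h) H295R cells. Gain or loss of signal was fitted relative to DMSO baseline.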

[12] = molecular target: Estrogen receptor beta (Homo sapiens) (UniProt Q92731); assay: OT_ER_ERbERb_1440: Odyssey Thera (OT) 24-hour HEK293T Protein-Complementation Assay for Estrogen Receptor-beta/-beta Homodimer (AID 2283380);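 further: fluorescence gain from ER beta LBD homodimer complementation read by laser scanning cytometry; scored as signal increase over DMSO baseline for both agonists and antagonists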
Estrogen receptor beta (Homo sapiens), sequence (Q92731 whole entry, looked up, the tested form may be a part): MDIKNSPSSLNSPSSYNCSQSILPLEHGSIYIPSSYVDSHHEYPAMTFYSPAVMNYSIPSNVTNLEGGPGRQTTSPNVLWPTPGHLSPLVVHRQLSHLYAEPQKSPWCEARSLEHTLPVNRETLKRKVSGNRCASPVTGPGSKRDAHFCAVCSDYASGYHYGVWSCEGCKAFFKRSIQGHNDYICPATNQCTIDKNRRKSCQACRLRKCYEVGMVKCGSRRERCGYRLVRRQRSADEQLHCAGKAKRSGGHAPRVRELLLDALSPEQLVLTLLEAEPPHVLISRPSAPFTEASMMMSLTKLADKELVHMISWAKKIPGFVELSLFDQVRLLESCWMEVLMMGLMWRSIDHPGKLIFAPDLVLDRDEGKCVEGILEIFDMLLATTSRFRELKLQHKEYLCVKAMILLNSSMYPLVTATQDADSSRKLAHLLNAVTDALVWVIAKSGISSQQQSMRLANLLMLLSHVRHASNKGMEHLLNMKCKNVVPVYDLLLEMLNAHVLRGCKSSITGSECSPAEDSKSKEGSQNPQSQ
Procedure, shortened: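 HEK293T cells stably expressing human ER-beta LBD (aa 310-547) PCA homodimer pair, dosed 24 h; formaldehyde-fixed, Draq5-stained. Readout: increase in nuclear (agonist) or nuclear plus cytoplasmic (antagonist) fluorescence intensity versus DMSO, gain-of-signal fitting.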

[13] = CEETOX_H295R_CORTIC: CeeTox H295R High-throughput Steroidogenesis Assay for Corticosterone (CORTIC) (AID 2283437; active means hit-call score of the fitted dose curve at least 0.9, where 1 is the maximum; inactive means score below 0.9;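 further: corticosterone secreted into medium quantified by mass spectrometry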); settings: actives raise or lower the signal
Procedure, shortened: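 Steps: seed H295R, adhere overnight; 10 uM forskolin 48 h; replace with chemical (0.1% DMSO) 48 h; extract medium with MTBE; quantify corticosterone by HPLC-MS/MS; score bidirectionally vs DMSO.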

[14] = CEETOX_H295R_CORTISOL: CeeTox H295R High-throughput Steroidogenesis Assay for Cortisol (AID 2283438; active means hit-call score of the fitted dose curve at least 0.9, where 1 is the maximum; inactive means score below 0.9;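 further: cortisol secreted into medium quantified by LC-MS/MS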); settings: actives raise or lower the signal
Procedure, shortened: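 Read-out: cortisol in culture medium by reverse-phase C18 HPLC with ESI-positive tandem MS, after MTBE liquid-liquid extraction. Cells: human adrenal H295R, forskolin-primed (10 uM, 48 h) before 48 h chemical exposure in 0.1% DMSO.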

[15] = CEETOX_H295R_DOC: CeeTox H295R High-throughput Steroidogenesis Assay for DOC (AID 2283439; active means hit-call score of the fitted dose curve at least 0.9, where 1 is the maximum; inactive means score below 0.9); settings: actives raise or lower the signal
Procedure, shortened: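 Human adrenocortical H295R cells, passages up to 10, received 10 uM forskolin for 48 h before chemical addition. After another 48 h exposure in 0.1% DMSO, secreted DOC was measured by LC-MS/MS, with gain or loss fitted against DMSO controls.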

[16] = molecular target: Bile acid receptor (Homo sapiens) (UniProt Q96RI1); assay: OT_FXR_FXRSRC1_0480: Odyssey Thera (OT) 8-hour HEK293T Protein-Complementation Assay for Farnesoid X receptor/SRC-1 Co-activator (AID 2283383)
Bile acid receptor (Homo sapiens), sequence (Q96RI1 whole entry, looked up, the tested form may be a part): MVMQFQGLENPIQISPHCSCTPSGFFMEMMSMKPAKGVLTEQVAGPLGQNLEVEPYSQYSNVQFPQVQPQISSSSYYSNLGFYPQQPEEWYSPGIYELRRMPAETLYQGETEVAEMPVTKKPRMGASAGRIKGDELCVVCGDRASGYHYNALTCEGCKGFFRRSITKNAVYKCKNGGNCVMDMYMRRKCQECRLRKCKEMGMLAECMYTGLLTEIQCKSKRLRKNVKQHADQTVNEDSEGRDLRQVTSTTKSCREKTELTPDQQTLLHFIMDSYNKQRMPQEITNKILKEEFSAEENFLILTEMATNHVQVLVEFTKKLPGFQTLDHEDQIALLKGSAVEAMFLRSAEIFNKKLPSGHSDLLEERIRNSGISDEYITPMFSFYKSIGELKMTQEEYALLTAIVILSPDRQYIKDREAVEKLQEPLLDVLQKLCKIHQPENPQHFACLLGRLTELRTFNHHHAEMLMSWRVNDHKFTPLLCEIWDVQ
Procedure, shortened: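 Fluorescence intensity read-out, 8 h post-dose, HEK293T protein-fragment complementation; FXR bait and SRC-1 prey each linked to reporter fragments. Activity scored as signal increase over DMSO negative control.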

[17] = molecular target: Bile acid receptor (Homo sapiens) (UniProt Q96RI1); assay: OT_FXR_FXRSRC1_1440: Odyssey Thera (OT) 24-hour HEK293T Protein-Complementation Assay for Farnesoid X receptor/SRC-1 Co-activator (AID 2283384)
Procedure, shortened: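 Fluorescence readout, 24 h post-dose, HEK293T; FXR and SRC-1 fused to complementary reporter fragments, association reconstitutes signal. Positive-direction fit vs DMSO baseline.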

[18] = molecular target: Estrogen receptor (Homo sapiens) (UniProt P03372); assay: OT_ERa_GFPERaERE_0480: Odyssey Thera (OT) 8-hour HeLa Transcription Induction Assay for Estrogen Receptor (AID 2283381; active means hit-call score of the fitted dose curve at least 0.9, where 1 is the maximum; inactive means score below 0.9)
Procedure, shortened: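 GFP-ERE reporter, HeLa, 8 h exposure. Readout: fluorescence microscopy, high-content image analysis. Fit direction positive vs DMSO negative control.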

Measured: AC50

CCCCCOC(C)=O
inactive: [1] | [2] | [3] | [4] | [5] | [6]

c1ccc2ncccc2c1
inactive: [1] | [2] | [3] | [4] | [5] | [6]

OCc1c[nH]c2ccccc12
active: [8] 15.8 µM
inactive: [7] | [9] | [10] | [11]

OCCNCCO
inactive: [1] | [2] | [3] | [6]

OC(CCl)CCl
inactive: [12] | [1] | [2] | [3] | [4] | [5] | [6]

CCn1nc(C)c2c1C(=O)NCC(c1ccc(O)cc1)=N2
inactive: [12] | [1] | [2] | [3] | [4] | [5] | [7] | [13] | [14] | [6]
active: [3] 21.4 µM | [8] 2.63 µM | [15] 50 µM | [10] 0.18 µM | [11] 1.91 µM

CC(C)c1nnc2ccc(-c3ocnc3-c3cc(F)ccc3F)cn12
not listed: [9] | [18]
inactive: all other assays above

Cn1cc[nH]c1=S
inactive: [12] | [1] | [2] | [3] | [4] | [5] | [6]

O=C(O)c1ccc2c(c1)nc(C(=O)NC1CCN(C3CC3)CC1)n2Cc1cc(-c2ccc(Cl)s2)on1
inactive: [12] | [1] | [16] | [17] | [2] | [3] | [4] | [5] | [6]

O=S1(=O)CCCO1
active: [12] 17.5 µM
inactive: [18] | [1] | [2] | [3] | [4] | [5] | [6]

OCC(CO)(CO)CO
inactive: [12] | [1] | [3] | [4] | [5] | [6]

O=C(O)c1cccc(C(=O)O)c1
inactive: [1] | [16] | [17] | [4] | [5] | [6]

NC(N)=O
inactive: [12] | [1] | [2] | [3] | [4] | [5] | [6]

OC[C@H]1O[C@@](CO)(O[C@H]2O[C@H](CO)[C@@H](O)[C@H](O)[C@H]2O)[C@@H](O)[C@@H]1O
inactive: [12] | [1] | [17] | [2] | [3] | [4] | [5] | [6]

CC(=O)c1ccccc1
inactive: [18] | [1] | [2] | [3] | [4] | [5] | [6]

O=C(O)[C@H](O)[C@@H](O)C(=O)O
inactive: [12] | [1] | [16] | [17] | [2] | [3] | [4] | [5] | [6]

CC1(C)C(=O)N(Cl)C(=O)N1Cl
inactive: [1] | [2] | [3] | [4] | [5] | [6]

C[C@@H](Oc1ccc(CNC(=O)c2cccnc2Oc2ccc3c(c2)OCO3)c(F)c1)C(=O)O
not listed: [9] | [17] | [18]
inactive: all other assays above

CCCCCCCC1CCC(=O)O1 (stereo not drawn)
inactive: [12] | [1] | [2] | [4] | [5] | [7] | [8] | [10] | [11] | [6]

C=CN1CCCC1=O
inactive: [1] | [2] | [3] | [4] | [5] | [6]
